T cruzi growth-1: T. cruzi proliferation inhibition. inhibition, % at 8.34 µM. T. cruzi beta-gal in NIH3T3, GalScreen luminescence, 90 h. 77,000 tested, 5.9% active;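 active means mean inhibition above about 93%, with at least 55% of replicates each passing it, limit read from the data, passing the limit was not always enough; inconclusive means only one of those two conditions holds; inactive means neither condition holds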
Pf Dd2 growth: blocks growth of Plasmodium falciparum Dd2 parasites; P. falciparum Dd2 growth, SYBR Green, 72 h; stronger effect = lower value; activity change, % at 10 µM; 94,000 tested, 2.3% active; in the data active means activity change below about -80%; inconclusive means no clear call, values can overlap the other calls
C diff growth: inhibitors of Clostridium difficile growth; 86,000 tested, 0.25% active; AID 1259249; Clostridium difficile clinical isolate growth, OD600, 24 h; stronger effect = lower value; growth activity, negative = inhibition, % at 16 µg/mL (by protocol);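 active means mean growth activity at or below -80% and every replicate also at or below -80%; inconclusive means mean at or below -80% but some replicate above -80%; inactive means mean growth activity above -80%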;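 further: 0% = DMSO wells and -100% = levofloxacin 16 µg/mL wells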
T cruzi growth-2: Trypanosoma cruzi proliferation inhibition. 5,600 tested, 72% active. AID 651739. shares compounds with T cruzi growth-1. inhibition, % at 8.35 µM. T. cruzi beta-gal in NIH3T3, GalScreen luminescence, 90 h;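 active means mean replicate inhibition above about 95% and at least 55% of replicates individually reaching it, limit read from the data; inconclusive means only one of the two criteria is met; inactive means neither criterion is met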
T cruzi growth-3: Trypanosoma cruzi proliferation inhibition; shares compounds with T cruzi growth-1; T. cruzi beta-gal in NIH3T3, GalScreen luminescence, 90 h; inhibition, % at 2.09 µM; 5,600 tested, 21% active; AID 651740;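 active means mean inhibition above about 95%, with at least 55% of replicates also reaching it, limit read from the data; inconclusive means meets just one of the two conditions; inactive means meets neither condition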;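 further: plate controls were neutral control median for no effect and positive control median for full effect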
NIH3T3 tox: cytotoxicity in mouse NIH/3T3 fibroblasts; shares compounds with T cruzi growth-1; NIH/3T3 viability, CellTiter-Glo ATP luminescence, 90 h; cytotoxicity (signal decrease), % at 8.35 µM; 5,600 tested, 14% active;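 active means mean signal decrease across replicates above about 35% based on untreated-well scatter, with enough replicates individually passing, limit read from the data; inconclusive means no rule stated though some were filed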;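 further: 0% = median of neutral control wells and 100% = median of positive control wells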
NIH3T3 tox 2: kills mouse NIH/3T3 fibroblasts | NIH/3T3 viability, CellTiter-Glo ATP luminescence, 90 h | shares compounds with T cruzi growth-1 | 5,600 tested, 56% active | inhibition, % at 24.9 µM | AID 651744;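 active means mean loss of cell viability signal at or above a set limit, and enough replicates individually reaching it; inconclusive means meets only the mean limit or only the replicate share; inactive means meets neither condition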;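 further: 0% = median of neutral control wells and 100% = median of positive control wells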
Active calls of the source: *. Most compounds without a hit are left out; they make up all but 6.7% or so of the library.

C[C@@H]1CCCCO[C@@H](CN(C)C(=O)C2CCCCC2)[C@@H](C)CN([C@H](C)CO)C(=O)c2cc(N(C)C)ccc2O1 was read as T cruzi growth-1 35 and C diff growth -17.
Screening C[C@H](CO)N1C[C@H](C)[C@H](CN(C)C(=O)C2CCCCC2)OCCCC[C@H](C)Oc2ccc(N(C)C)cc2C1=O returned T cruzi growth-1 100*, Pf Dd2 growth -15, C diff growth -5, T cruzi growth-2 53, T cruzi growth-3 20, NIH3T3 tox 5 and NIH3T3 tox 2 -19.
Screening C[C@@H]1CCCCO[C@H](CN(C)C(=O)C2CCCCC2)[C@H](C)CN([C@@H](C)CO)C(=O)c2cc(N(C)C)ccc2O1 returned T cruzi growth-1 110*, Pf Dd2 growth -7, C diff growth -20, T cruzi growth-2 68, T cruzi growth-3 21, NIH3T3 tox -1 and NIH3T3 tox 2 3.
`CCCN1[C@@H]2c3ccc(C4=CCCC4)c(=O)n3C[C@H]1[C@H](CO)[C@H]2C(=O)NCCOC` gave T cruzi growth-1 26, Pf Dd2 growth -18 and C diff growth -3.
Screening COc1cccc(NC(=O)N2C[C@H](O)COC[C@@H]3O[C@H](CC(=O)NC4CCCC4)CC[C@H]32)c1 returned T cruzi growth-1 14 and Pf Dd2 growth 3.
Screening O=C(C[C@H]1CC[C@H](NC(=O)Nc2cccc(F)c2)[C@H](CO)O1)NCC1CCCCC1 returned Pf Dd2 growth 3 and C diff growth 3.
O=C(C[C@H]1C[C@@H]2c3cc(NC(=O)C4CCOCC4)ccc3O[C@@H]2[C@H](CO)O1)NCCN1CCCCC1 was read as T cruzi growth-1 171*, Pf Dd2 growth 0, C diff growth -8, T cruzi growth-2 75, T cruzi growth-3 10, NIH3T3 tox 13 and NIH3T3 tox 2 -1.
Screening O=C(C[C@@H]1C[C@H]2c3cc(NC(=O)C4CCOCC4)ccc3O[C@H]2[C@H](CO)O1)NCc1ccc(Oc2ccccc2)cc1 returned T cruzi growth-1 142*, Pf Dd2 growth -68, T cruzi growth-2 -3, T cruzi growth-3 7, NIH3T3 tox 2 and NIH3T3 tox 2 -6.
For COc1ccc(CNC(=O)C[C@@H]2C[C@@H]3c4cc(NC(=O)C5CCC5)ccc4O[C@@H]3[C@@H](CO)O2)cc1 the results were T cruzi growth-1 -36, Pf Dd2 growth 2 and C diff growth 3.
O=C(C[C@@H]1C[C@@H]2c3cc(NC(=O)C4CCOCC4)ccc3O[C@@H]2[C@@H](CO)O1)NCc1ccc(Oc2ccccc2)cc1 was read as T cruzi growth-1 31 and Pf Dd2 growth -30.
Screening COc1ccc(CNC(=O)C[C@H]2C[C@@H]3c4cc(NC(=O)C5CCC5)ccc4O[C@@H]3[C@H](CO)O2)cc1 returned T cruzi growth-1 165*, Pf Dd2 growth -28, C diff growth 4, T cruzi growth-2 11, T cruzi growth-3 9, NIH3T3 tox 2 and NIH3T3 tox 2 -6.
O=C(C[C@@H]1C[C@@H]2c3cc(NC(=O)CC4CC4)ccc3O[C@@H]2[C@H](CO)O1)NCCN1CCCCC1 was read as T cruzi growth-1 -123, Pf Dd2 growth 0 and C diff growth 0.
COCC(=O)Nc1ccc2c(c1)C(=O)N(C)[C@@H]1CC[C@@H](CC(=O)NCCc3ccncc3)O[C@@H]1CO2 was read as T cruzi growth-1 13, Pf Dd2 growth -7 and C diff growth -1.
For COc1ccc(S(=O)(=O)Nc2ccc3c(c2)C(=O)N([C@@H](C)CO)C[C@H](C)[C@H](CN(C)S(=O)(=O)c2ccc(OC)cc2)OCCCC[C@@H](C)O3)cc1 the results were T cruzi growth-1 93*, Pf Dd2 growth -65, C diff growth -3, T cruzi growth-2 106*, T cruzi growth-3 80, NIH3T3 tox 16 and NIH3T3 tox 2 23.
`COc1ccc(S(=O)(=O)Nc2ccc3c(c2)C(=O)N([C@H](C)CO)C[C@H](C)[C@H](CN(C)S(=O)(=O)c2ccccc2)OCCCC[C@@H](C)O3)cc1` gave Pf Dd2 growth -18 and C diff growth -3.
COc1ccc(S(=O)(=O)N(C)C[C@H]2OCCCC[C@H](C)Oc3ccc(NS(=O)(=O)c4ccccc4)cc3C(=O)N([C@@H](C)CO)C[C@@H]2C)cc1 was read as T cruzi growth-1 93 and C diff growth -3.
`COc1ccc(S(=O)(=O)Nc2ccc3c(c2)C(=O)N([C@@H](C)CO)C[C@H](C)[C@@H](CN(C)S(=O)(=O)c2ccccc2)OCCCC[C@H](C)O3)cc1` gave Pf Dd2 growth -72 and C diff growth -1.
`COc1ccc(S(=O)(=O)Nc2ccc3c(c2)C(=O)N([C@H](C)CO)C[C@@H](C)[C@H](CN(C)S(=O)(=O)c2ccc(OC)cc2)OCCCC[C@@H](C)O3)cc1` gave T cruzi growth-1 inconclusive, Pf Dd2 growth -73, C diff growth 4, T cruzi growth-2 102*, T cruzi growth-3 63, NIH3T3 tox 18 and NIH3T3 tox 2 12.
Screening COc1ccc(S(=O)(=O)Nc2ccc3c(c2)C(=O)N([C@H](C)CO)C[C@H](C)[C@@H](CN(C)S(=O)(=O)c2ccc(OC)cc2)OCCCC[C@H](C)O3)cc1 returned T cruzi growth-1 inconclusive, Pf Dd2 growth -63, C diff growth 3, T cruzi growth-2 111*, T cruzi growth-3 51, NIH3T3 tox 6 and NIH3T3 tox 2 13.
For COc1cccc(-c2ccc3c(c2)[C@H]2[C@H](CCN2S(=O)(=O)c2ccccc2OC)[C@@H](CO)N3)c1 the results were T cruzi growth-1 71, Pf Dd2 growth -70 and C diff growth -1.
COc1ccc(NC(=O)Nc2ccc3c(c2)C(=O)N([C@@H](C)CO)C[C@H](C)[C@@H](CN(C)S(=O)(=O)c2cccs2)O3)cc1 was read as T cruzi growth-1 -18, Pf Dd2 growth 14 and C diff growth -5.
`COc1ccc(S(=O)(=O)Nc2ccc3c(c2)C(=O)N([C@@H](C)CO)C[C@@H](C)[C@H](CN(C)S(=O)(=O)c2cccs2)OCCCC[C@H](C)O3)cc1` gave T cruzi growth-1 63, Pf Dd2 growth -35 and C diff growth -9.
COc1ccccc1NC(=O)N1CC[C@@H]2[C@H]1c1cc(-c3ccc(F)cc3)ccc1N(C)[C@H]2CO was read as T cruzi growth-1 85, Pf Dd2 growth -14 and C diff growth 15.
Screening CN1c2ccc(-c3ccc(F)cc3)cc2[C@H]2[C@H](CCN2C(=O)Nc2cc(F)ccc2F)[C@H]1CO returned T cruzi growth-1 15, Pf Dd2 growth -8 and C diff growth 56.
